High-throughput results from PubChem.
FH mod: Identification of activators of human fumarate hydratase by quantitative high-throughput screening; Fumarate hydratase, mitochondrial (Homo sapiens), P07954; FH coupled MDH/diaphorase resazurin fluorescence, 15 min; Potency, µM (titrated, usually from 79.9 µM), most hits filed as inhibitors; 54,000 compounds, 0.22% hits; note: the screen sought activators but most active calls are inhibition curves; nearly all actives have a fitted effect of over 45% in size
GALC G270D act: enhancers of human galactocerebrosidase G270D mutant activity in cells; P54803; 145M-Twi-hGALC-G270D cells (Twitcher mouse brain line with human GALC G270D), HMU-beta-Gal fluorescence, 48 h; Potency, µM (top dose mostly 57.5 µM), most hits filed as activators; 45,000 compounds, 0.1% hits; AID 1159614; note: nearly all actives have a fitted effect of over 65% in size
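Mutant human GALC (G270D), stably expressed in a Twitcher mouse brain cell line lacking endogenous GALC, is measured in live-treated cells via 6-hexadecanoylamino-4-methylumbelliferyl-β-galactoside hydrolysis (0.1 mM final, pH 5.2) with fluorescent detection.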
NTMT1 inh: blocks human N-terminal methyltransferase 1 activity | Q9BV86 | NTMT1 MTase-Glo SAH luminescence, purified enzyme | Potency, µM (highest dose often 114 µM), actives largely listed as inhibitors | 59,000 compounds, 2.5% hits | AID 1645870; note: nearly all actives have a fitted effect of over 65% in size
Sfp qHTS opt: inhibitors of Bacillus subtilis Sfp PPTase, optimization followup; purified Sfp PPTase enzyme activity, qHTS; shares compounds with NTMT1 inh; Potency, µM (top dose mostly 114 µM), most hits filed as inhibitors; 230 compounds, 78% hits; AID 540350
Bsub HM489 growth: B. subtilis HM489 growth inhibition. 220 compounds, 50% hits. B. subtilis HM489 (acpS-) growth, BacTiter-Glo, 5 h. shares compounds with NTMT1 inh. Potency, µM (series often up to 114 µM), actives largely listed as inhibitors. AID 540353
Sfp PPTase gel: Sfp PPTase inhibition, gel-based detection. shares compounds with NTMT1 inh. purified Sfp PPTase, gel-based product detection. Potency, µM (titrated, usually from 250 µM), actives largely listed as inhibitors. 220 compounds, 54% hits
Sfp inh SAR2: Sfp phosphopantetheinyl transferase inhibition, SAR round 2; shares compounds with NTMT1 inh; purified Sfp enzyme, PPTase activity, qHTS; Potency, µM (series often up to 57.1 µM), usual class: inhibitors; 230 compounds, 87% hits; AID 602370
HSD17B4 inh: counter-screen for HPGD inhibitors: human HSD17B4 inhibition | shares compounds with NTMT1 inh | 230 compounds, 10% hits | Potency, µM (titrated, usually from 57.1 µM), actives largely listed as inhibitors | AID 743187 | purified HSD17B4, estradiol/NAD+, NADH fluorescence
Target sequence (P51659 whole entry, looked up): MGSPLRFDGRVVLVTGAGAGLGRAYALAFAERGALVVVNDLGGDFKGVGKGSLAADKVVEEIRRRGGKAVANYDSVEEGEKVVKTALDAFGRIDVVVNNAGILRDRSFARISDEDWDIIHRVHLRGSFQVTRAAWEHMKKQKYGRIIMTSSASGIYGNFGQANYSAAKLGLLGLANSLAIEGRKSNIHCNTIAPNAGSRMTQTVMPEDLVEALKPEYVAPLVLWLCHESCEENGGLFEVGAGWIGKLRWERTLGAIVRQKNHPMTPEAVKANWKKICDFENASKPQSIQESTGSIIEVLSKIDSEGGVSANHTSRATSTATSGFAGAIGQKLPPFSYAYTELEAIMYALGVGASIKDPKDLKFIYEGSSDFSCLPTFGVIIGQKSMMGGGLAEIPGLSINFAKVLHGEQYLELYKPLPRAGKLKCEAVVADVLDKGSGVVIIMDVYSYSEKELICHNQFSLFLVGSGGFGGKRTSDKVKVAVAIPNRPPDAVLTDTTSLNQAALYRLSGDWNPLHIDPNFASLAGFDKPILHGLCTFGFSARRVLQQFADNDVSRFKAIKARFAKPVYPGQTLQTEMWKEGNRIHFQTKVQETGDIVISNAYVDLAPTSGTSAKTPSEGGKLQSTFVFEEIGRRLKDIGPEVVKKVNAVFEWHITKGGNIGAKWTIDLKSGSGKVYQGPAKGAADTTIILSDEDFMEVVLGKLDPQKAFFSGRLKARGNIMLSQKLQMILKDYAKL
ALDH1A1 counter: counter-screen for HPGD inhibitors: human ALDH1A1 inhibition | shares compounds with NTMT1 inh | recombinant ALDH1A1, NADH fluorescence, propionaldehyde/NAD+ | Potency, µM (doses to about 57.1 µM), most hits filed as inhibitors | 230 compounds, 93% hits | AID 743195
NNMT inh: human NNMT inhibition, NTMT1 counter-screen; 120 compounds, 10% hits; shares compounds with NTMT1 inh; NNMT MTase-Glo luminescence, SAH detection; Potency, µM (highest dose often 57.1 µM), usual class: inhibitors
Each line names hits and unclear results; the compound was inactive in the other large screens (follow-up assays come after a bar, where shown). This is one part of a sample in which hits are shown more often than they occur. Calls come from the whole dose curve; as a rule, active = well fitted curve in the direction sought with a large enough effect; inconclusive = small, poorly fitted or top-dose-only effect, or another doubt; inactive = no such curve, though single readings can be large; an effect the other way counts as inactive or inconclusive.

Cc1cn([C@H]2CC(N=[N+]=[N-])[C@@H](CO)O2)c(=O)[nH]c1=O (stereo partly specified)	none (no result: GALC G270D act, NTMT1 inh)
CN=c1nc(-c2ccccc2)n(-c2ccccc2)s1	FH mod inconclusive (no result: GALC G270D act, NTMT1 inh) | NNMT inh 22µM
Cc1cnc(Nc2ccc(F)cc2Cl)nc1-c1c[nH]c(C(=O)NC(CO)c2cccc(Cl)c2)c1 (stereo unspecified)	none (no result: GALC G270D act) | NNMT inh inactive
CCN(CCCOc1ccc2c(Nc3cc(CC(=O)Nc4cccc(F)c4)[nH]n3)ncnc2c1)CCOP(=O)(O)O	NTMT1 inh inconclusive (no result: GALC G270D act)
Cc1ccc(Nc2ncc(C(=O)Nc3ccc(F)cc3F)c3ccccc23)cc1Cl	none
CN(C)c1ccc2nc(NC(=S)N3CCN(c4cccc(C(F)(F)F)c4)CC3)sc2c1	none (no result: FH mod, GALC G270D act) | Sfp qHTS opt inconclusive | Bsub HM489 growth inconclusive | Sfp PPTase gel 20µM | Sfp inh SAR2 10µM | HSD17B4 inh inconclusive | ALDH1A1 counter 9.6µM
Cc1ccc(Cl)cc1NC(=O)N1CCN(C)c2ncccc21	NTMT1 inh inconclusive
CN(C)C/C=C/C(=O)Nc1cc2c(Nc3ccc(F)c(Cl)c3)ncnc2cc1OC1CCOC1 (stereo unspecified)	NTMT1 inh 6.31µM (no result: GALC G270D act) | NNMT inh inconclusive
Cc1cc(C)nc(NC(=S)N2CCN(c3ccc(NS(C)(=O)=O)nn3)CC2)c1	none (no result: FH mod, GALC G270D act) | Sfp qHTS opt inconclusive | Bsub HM489 growth inactive | Sfp PPTase gel inconclusive | Sfp inh SAR2 4.6µM | HSD17B4 inh inactive | ALDH1A1 counter 24µM
C=C1C(OC(C)=O)C(=O)C2C(C)(C)C(OC(C)=O)CCC2(C)C1CC(OC(C)=O)/C(C)=C/COC(C)=O (stereo unspecified)	none (no result: GALC G270D act)
COc1ccc(CNC(=O)C(=O)Nc2ccccc2OC)cc1	none
CC(=O)OCC(Cc1ccccc1)NC(=O)C(Cc1ccccc1)NC(=O)c1ccccc1 (stereo unspecified)	none (no result: GALC G270D act)
Cc1cc(C)nc(NC(=S)N2CCN(C3=Nc4ccccc4Oc4ccccc43)CC2)c1	NTMT1 inh 50.1µM (no result: FH mod, GALC G270D act) | Sfp qHTS opt 3.32µM | Bsub HM489 growth inconclusive | Sfp PPTase gel inconclusive | Sfp inh SAR2 5.13µM | HSD17B4 inh inactive | ALDH1A1 counter 24.1µM
COc1cccc(-c2[nH]c3c(c2-c2c(-n4cccc4)n(C)c(=O)[nH]c2=O)c(=O)[nH]c(=O)n3C)c1	NTMT1 inh inconclusive
Nc1ncnc2c1nc(N)n2[C@@H]1O[C@H](CO)[C@@H](O)[C@H]1O	none (no result: GALC G270D act) | NNMT inh inactive
COc1ccc(-n2cnc3cc(C(=O)N4CCCCC4)ccc32)cc1	NTMT1 inh inconclusive (no result: FH mod, GALC G270D act) | HSD17B4 inh inactive | ALDH1A1 counter 1.4µM
Cc1cc(N2CCOCC2)cc2[nH]c(-c3c(NC[C@@H](O)c4cccc(Cl)c4)cc[nH]c3=O)nc12	FH mod inconclusive, NTMT1 inh inconclusive (no result: GALC G270D act) | NNMT inh inconclusive
C/C=C/C[C@@H](C)C(=O)[C@H]1C(=O)N[C@@H](C(C)C)C(=O)N(C)CC(=O)N(C)[C@@H](CC(C)C)C(=O)N[C@@H](C(C)C)C(=O)N(C)[C@@H](CC(C)C)C(=O)N[C@@H](C)C(=O)N[C@H](C)C(=O)N(C)[C@@H](CC(C)C)C(=O)N(C)[C@@H](CC(C)C)C(=O)N(C)[C@@H](C(C)C)C(=O)N1C	none (no result: FH mod, GALC G270D act)
